Assay results as given in PubChem BioAssay (NCATS).
Where “and” joins values, the source holds several entries; their conditions need not be identical. Equal entries are not always repeated. Records with an inconclusive call do not appear. Calls of active or inactive are those of the source. Unless noted, calls come from the whole dose curve; as a rule, active = well fitted curve in the direction sought with a large enough effect; inconclusive = small, poorly fitted or top-dose-only effect, or another doubt; inactive = no such curve, though single readings can be large; an effect the other way counts as inactive or inconclusive.

What was measured:
[1] = molecular target: T1, Hexokinase-4 (Homo sapiens) + Glucokinase regulatory protein (Homo sapiens) (UniProt P35557+Q14397); assay: qHTS assay for inhibitors of recombinant human GCK-GKRP interaction: ADP-Glo assay (AID 743206);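 note: plate controls were DMSO plus enzyme for no effect and no enzyme for full effect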
T1 sequence (P35557 whole entry, looked up): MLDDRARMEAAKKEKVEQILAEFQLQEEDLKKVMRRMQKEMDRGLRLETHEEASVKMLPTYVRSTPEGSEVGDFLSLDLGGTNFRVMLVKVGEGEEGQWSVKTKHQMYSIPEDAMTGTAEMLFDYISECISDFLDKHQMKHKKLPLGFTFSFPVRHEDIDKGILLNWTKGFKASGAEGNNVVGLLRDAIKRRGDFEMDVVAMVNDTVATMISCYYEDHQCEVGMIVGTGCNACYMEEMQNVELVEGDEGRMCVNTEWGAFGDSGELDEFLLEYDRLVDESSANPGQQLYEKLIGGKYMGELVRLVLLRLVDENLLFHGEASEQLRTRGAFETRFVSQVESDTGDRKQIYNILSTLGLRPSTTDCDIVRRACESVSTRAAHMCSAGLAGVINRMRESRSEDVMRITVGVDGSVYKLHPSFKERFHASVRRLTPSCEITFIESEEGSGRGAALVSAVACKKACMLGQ
T1 sequence (Q14397 whole entry, looked up): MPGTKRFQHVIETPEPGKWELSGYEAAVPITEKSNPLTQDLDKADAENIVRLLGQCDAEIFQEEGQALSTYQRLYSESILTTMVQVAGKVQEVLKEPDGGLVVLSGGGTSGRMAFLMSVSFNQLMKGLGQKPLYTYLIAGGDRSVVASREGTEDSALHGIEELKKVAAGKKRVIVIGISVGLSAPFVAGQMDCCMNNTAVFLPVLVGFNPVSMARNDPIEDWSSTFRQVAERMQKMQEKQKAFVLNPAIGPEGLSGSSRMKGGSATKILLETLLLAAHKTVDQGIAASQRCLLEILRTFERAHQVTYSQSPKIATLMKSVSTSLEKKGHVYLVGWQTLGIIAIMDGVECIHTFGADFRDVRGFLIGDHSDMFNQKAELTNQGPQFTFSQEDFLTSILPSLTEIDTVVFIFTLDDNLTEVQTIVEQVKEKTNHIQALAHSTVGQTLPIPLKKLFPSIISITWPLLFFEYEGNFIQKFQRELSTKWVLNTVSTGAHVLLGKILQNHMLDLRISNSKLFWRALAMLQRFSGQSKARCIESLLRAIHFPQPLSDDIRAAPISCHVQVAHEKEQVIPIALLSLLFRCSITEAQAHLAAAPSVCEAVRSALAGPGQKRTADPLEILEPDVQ
Method in brief: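 Pin-transferred compounds meet a 15 nM GST-GCK/15 nM FLAG-GKRP/2 uM S6P mix (dispense concentrations). ATP is then added to 0.4 mM final with 5 mM glucose, and the reaction runs 60 min at room temperature. ADP is quantified luminescently.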

[2] = molecular target: T1, Hexokinase-4 (Homo sapiens) + Glucokinase regulatory protein (Homo sapiens); assay: qHTS assay for inhibitors of recombinant human GCK-GKRP interaction: HTRF assay (AID 743207);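 note: 0% = DMSO with GCK present and -100% = DMSO wells lacking GCK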
Method in brief: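 Titration screening format: recombinant GST-GCK and FLAG-GKRP at 5 nM, S6P at 2 uM, labelled anti-tag antibodies, 60 min at RT, dual-wavelength HTRF readout.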

[3] = molecular target: Atrial natriuretic peptide receptor 1 (Homo sapiens) (UniProt P16066); assay: Natriuretic polypeptide receptor (hNpr1) antagonism - Pilot screen (AID 1347049; calls by dose curve;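 note: HEK293 cells with hNpr1 and GloSensor cGMP luciferase stimulated by 0.1 nM hNppA; agonist-evoked cGMP luminescence read 20 min after hNppA addition; series mostly up to about 58 µM; % is set by controls: 0 for no effect and ±100 for the full control effect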)
Atrial natriuretic peptide receptor 1 (Homo sapiens), sequence (P16066 whole entry, looked up): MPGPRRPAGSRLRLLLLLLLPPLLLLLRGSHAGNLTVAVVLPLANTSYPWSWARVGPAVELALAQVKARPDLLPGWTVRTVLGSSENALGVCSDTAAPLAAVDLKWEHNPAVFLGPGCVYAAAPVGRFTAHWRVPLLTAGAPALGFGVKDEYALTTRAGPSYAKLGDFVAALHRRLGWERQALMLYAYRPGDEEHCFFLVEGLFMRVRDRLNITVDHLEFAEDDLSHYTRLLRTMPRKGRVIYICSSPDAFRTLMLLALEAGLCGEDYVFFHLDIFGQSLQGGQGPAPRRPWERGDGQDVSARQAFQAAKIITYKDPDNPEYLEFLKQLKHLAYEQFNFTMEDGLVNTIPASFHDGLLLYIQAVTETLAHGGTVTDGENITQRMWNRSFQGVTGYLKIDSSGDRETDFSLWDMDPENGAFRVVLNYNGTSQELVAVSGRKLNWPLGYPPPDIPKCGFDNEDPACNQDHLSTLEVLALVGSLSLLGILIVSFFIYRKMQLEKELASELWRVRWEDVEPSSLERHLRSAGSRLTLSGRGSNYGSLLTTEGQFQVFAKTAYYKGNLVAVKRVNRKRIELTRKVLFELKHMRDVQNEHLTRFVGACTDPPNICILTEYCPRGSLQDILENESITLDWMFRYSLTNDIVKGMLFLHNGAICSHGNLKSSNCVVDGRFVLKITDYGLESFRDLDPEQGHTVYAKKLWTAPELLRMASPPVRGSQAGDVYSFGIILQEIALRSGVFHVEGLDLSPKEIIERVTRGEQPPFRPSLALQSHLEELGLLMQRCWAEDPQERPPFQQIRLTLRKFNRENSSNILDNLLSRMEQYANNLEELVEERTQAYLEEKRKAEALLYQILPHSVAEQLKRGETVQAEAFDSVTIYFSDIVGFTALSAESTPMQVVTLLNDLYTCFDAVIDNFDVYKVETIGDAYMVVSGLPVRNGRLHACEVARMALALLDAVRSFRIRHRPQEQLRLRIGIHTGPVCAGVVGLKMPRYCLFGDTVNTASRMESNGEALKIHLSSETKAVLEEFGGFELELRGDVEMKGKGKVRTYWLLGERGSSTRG
Method in brief: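 Receptor antagonism read as cGMP-dependent luminescence in hNpr1/pGS-40F HEK293 cells: pre-read after 30 min compound exposure, post-read 20 min after hNppA agonist at 0.1 nM final, all at room temperature, protected from light; A-71915 titration as control.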

[4] = molecular target: Atrial natriuretic peptide receptor 2 (Homo sapiens) (UniProt P20594); assay: Natriuretic polypeptide receptor (hNpr2) antagonism - Pilot subtype selectivity assay (AID 1347050; calls by dose curve; note: % is set by controls: 0 for no effect and ±100 for the full control effect)
Method in brief: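 Antagonist mode: compounds (LOPAC1280, seven 1:5 dilutions) added 30 min before 1 nM hNppC stimulation of hNpr2-HEK293 cGMP-sensor cells; luminescence read before and 20 min after agonist at ambient temperature.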

[5] = molecular target: Parathyroid hormone/parathyroid hormone-related peptide receptor (Homo sapiens) (UniProt Q03431); assay: qHTS for PTHR1 Agonists: Optimization Screen against the NCGC LOPAC library (AID 1347079);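 note: GloSensor cAMP luminescence in HEK-293 GP2 cells expressing human PTHR1 with IBMX; 0% is about no effect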
Method in brief: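 Signal increase flags agonism. GP2 cells, derived from HEK-293, express human PTHR1 and a GloSensor cAMP construct.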

[6] = molecular target: N-terminal Xaa-Pro-Lys N-methyltransferase 1 (Homo sapiens) (UniProt Q9BV86); assay: qHTS Assay for Inhibitors of N-terminal methyltransferase 1 (NTMT1): LOPAC validation of the NTMT1 SAHH-coupled ThioGlo3 Assay (AID 1347143);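 note: SAH from peptide methylation measured as thiol fluorescence via SAHH coupling and ThioGlo3; potency is the fitted concentration of half-maximal effect; nearly all actives have a fitted effect of over 70% in size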
N-terminal Xaa-Pro-Lys N-methyltransferase 1 (Homo sapiens), sequence (Q9BV86 whole entry, looked up): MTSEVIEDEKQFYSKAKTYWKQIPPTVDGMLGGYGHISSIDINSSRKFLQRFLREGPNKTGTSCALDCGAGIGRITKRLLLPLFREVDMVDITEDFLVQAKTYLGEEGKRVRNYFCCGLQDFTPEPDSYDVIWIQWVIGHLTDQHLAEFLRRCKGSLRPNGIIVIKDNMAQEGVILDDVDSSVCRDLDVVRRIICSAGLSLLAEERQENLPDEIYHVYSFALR
Method in brief: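 NTMT1 125nM + cpds (various conc.), 1 min RT; add SAM 100uM/SAHH 10uM/ThioGlo3 15uM (addition mix). SAHH-coupled thiol detection, Ex340/Em450, t0 and 30 min RT; signal normalized to background. LOPAC 1280-cpd pilot.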

[7] = tested on: Zika virus NS2B-NS3 protease; assay: Primary screen GU AMC qHTS for Zika virus inhibitors (AID 1347154);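 note: 0% = no-inhibitor control and -100% = no-enzyme control; nearly all actives have a fitted effect of over 70% in size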
Method in brief: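 Fluorogenic AMC-substrate cleavage by noncovalent NS2B-NS3 protease complex (25 nM, pH 8.0 Tris buffer with Tween 20) followed for 15 minutes at room temperature (~20% conversion). Percent inhibition from ex340/em450 signal change, fitted by 4-parameter Hill equation.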

[8] = molecular target: Lysine-specific demethylase 5B (Homo sapiens) (UniProt Q9UGL1); assay: Optimization screen for KDM5B Histone Demethylases FDH coupled qHTS against the LOPAC library (AID 1347166); note: 0% is about no effect
Lysine-specific demethylase 5B (Homo sapiens), sequence (Q9UGL1 whole entry, looked up): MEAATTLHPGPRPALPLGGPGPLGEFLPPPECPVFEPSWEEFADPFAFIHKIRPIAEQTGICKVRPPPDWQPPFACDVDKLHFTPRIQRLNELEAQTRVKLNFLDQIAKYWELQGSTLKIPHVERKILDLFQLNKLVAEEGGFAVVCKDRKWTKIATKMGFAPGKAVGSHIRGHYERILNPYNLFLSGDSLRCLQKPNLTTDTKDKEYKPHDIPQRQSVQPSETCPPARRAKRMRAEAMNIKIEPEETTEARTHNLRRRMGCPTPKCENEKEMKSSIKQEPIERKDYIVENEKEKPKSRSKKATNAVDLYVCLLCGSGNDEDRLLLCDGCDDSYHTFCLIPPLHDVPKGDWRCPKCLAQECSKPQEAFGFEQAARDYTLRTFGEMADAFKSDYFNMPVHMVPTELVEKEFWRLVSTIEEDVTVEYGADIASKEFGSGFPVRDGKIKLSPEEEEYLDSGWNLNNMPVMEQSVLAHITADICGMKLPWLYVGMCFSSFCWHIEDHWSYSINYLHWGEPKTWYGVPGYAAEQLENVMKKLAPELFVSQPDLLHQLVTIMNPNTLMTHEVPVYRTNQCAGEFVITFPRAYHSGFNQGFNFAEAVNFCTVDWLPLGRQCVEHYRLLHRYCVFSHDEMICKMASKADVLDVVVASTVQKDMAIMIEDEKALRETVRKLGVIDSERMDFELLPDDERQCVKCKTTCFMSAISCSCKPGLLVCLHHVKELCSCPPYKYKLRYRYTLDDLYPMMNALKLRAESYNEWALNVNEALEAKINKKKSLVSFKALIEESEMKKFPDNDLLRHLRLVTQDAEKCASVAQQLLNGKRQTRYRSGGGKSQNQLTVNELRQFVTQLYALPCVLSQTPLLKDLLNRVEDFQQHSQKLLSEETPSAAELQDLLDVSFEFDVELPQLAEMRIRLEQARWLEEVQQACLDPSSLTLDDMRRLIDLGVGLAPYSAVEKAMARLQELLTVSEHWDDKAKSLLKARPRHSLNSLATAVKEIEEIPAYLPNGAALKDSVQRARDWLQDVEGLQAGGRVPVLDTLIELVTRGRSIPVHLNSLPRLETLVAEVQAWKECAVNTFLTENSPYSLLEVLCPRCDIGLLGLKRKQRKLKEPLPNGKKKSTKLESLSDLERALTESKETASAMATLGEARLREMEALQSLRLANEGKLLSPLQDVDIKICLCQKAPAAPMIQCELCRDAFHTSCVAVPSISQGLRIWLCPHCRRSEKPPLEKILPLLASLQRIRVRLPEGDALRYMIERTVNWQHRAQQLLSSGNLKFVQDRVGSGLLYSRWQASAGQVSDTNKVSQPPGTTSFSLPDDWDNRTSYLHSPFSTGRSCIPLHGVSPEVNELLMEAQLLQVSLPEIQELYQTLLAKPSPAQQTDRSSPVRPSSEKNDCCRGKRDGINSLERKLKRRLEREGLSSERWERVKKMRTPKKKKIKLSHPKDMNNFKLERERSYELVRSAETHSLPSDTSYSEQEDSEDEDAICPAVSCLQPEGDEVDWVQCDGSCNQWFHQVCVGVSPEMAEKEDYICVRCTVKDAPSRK
Method in brief: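 KDM5BDeltaAP (200nM final) in 50mM HEPES pH 7.5, 0.01% Tween-20 was preincubated with compound for 10 min at room temperature. A substrate mix of 12.5uM H3K4Me3, 25uM a-ketoglutarate, ascorbate, Fe2+, NAD+ and formaldehyde dehydrogenase was then added. NADH fluorescence (340/450 nm) was read initially and after 30 min.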

[9] = qHTS to identify inhibitors of the type 1 interferon - major histocompatibility complex class I in skeletal muscle: primary screen against the NCATS LOPAC collection (AID 1347405);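 note: human myoblasts with HiBiT tag on endogenous HLA-B stimulated by IFN-beta; lytic HiBiT luminescence reporting HLA-B protein level; potency is the fitted concentration of half-maximal effect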
Method in brief: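 HLA-B HiBiT myoblasts, IFN-b 4 ng/ml, dexamethasone-free medium; compounds 7-pt 1:4.3 titration, top 46 uM final; 24 h at 37 C; Nano-Glo HiBiT lytic reagent, 10 min RT, luminescence.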

[10] = Validation qHTS assay for inhibitors of Activation Induced Cytidine Deaminase (AID): UDG Counterscreen signal (AID 1347427); note: 0% is about no effect
Method in brief: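 Fluorescence at 560 nm excitation, 665 nm emission reports UDG signal after 250 mM NaOH (2x) addition and 30 min. Enzymes (AID 1 uM, UDG 2 U/mL, at 4/3x) preincubated 10 min with compound, then 4 h with 4x 250 nM DJC20/DJC23 substrate at room temperature.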

[11] = molecular target: Single-stranded DNA cytosine deaminase (Homo sapiens) (UniProt Q9GZX7); assay: Validation qHTS assay for inhibitors of Activation Induced Cytidine Deaminase (AID): AID signal (AID 1347429); note: % is set by controls: 0 for no effect and ±100 for the full control effect
Single-stranded DNA cytosine deaminase (Homo sapiens), sequence (Q9GZX7 whole entry, looked up): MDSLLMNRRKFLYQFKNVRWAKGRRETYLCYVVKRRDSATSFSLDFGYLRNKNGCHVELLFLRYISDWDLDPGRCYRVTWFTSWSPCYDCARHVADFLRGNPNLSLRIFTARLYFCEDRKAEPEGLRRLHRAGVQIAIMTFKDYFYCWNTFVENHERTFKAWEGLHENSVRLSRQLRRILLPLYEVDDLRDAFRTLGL
Method in brief: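 AID+UDG coupled FRET deamination; cpds up to 114 uM final; DJC20/DJC23 substrate, 4 hr RT; NaOH stop, 30 min RT; read Ex 540/Em 590.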

[12] = Primary qHTS for inhibitors of La Crosse Virus (LACV) - induced cell death in SH-SY5Y cells (AID 1508616);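 note: top concentration of the series differs between compounds; 0% = infected DMSO wells and 100% = uninfected DMSO wells; higher means more rescue of cells from virus-induced death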
Method in brief: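 Cytopathicity rescue screen: compounds pinned onto SH-SY5Y cells, which are then infected with LACV (MOI 0.01) and held 6 days at 37C. Percent activity is scaled between infected DMSO control and uninfected DMSO control.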

[13] = Counterscreen qHTS for small molecule stabilizers of the endoplasmic reticulum resident proteome: GLuc-NoTag assay (AID 1508627); note: potency is the fitted concentration of half-maximal effect
Method in brief: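 Counterscreen line: SH-SY5Y-GLuc-NoTag cells, treated with compound 19 hr before a 4 hr, 100 nM thapsigargin calcium depletion. Secreted Gaussia luciferase in the medium was measured by luminescence after coelenterazine was added (0.07x final), with cells unlysed.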

[14] = Confirmatory qHTS for small molecule stabilizers of the endoplasmic reticulum resident proteome: Secreted ER Calcium Modulated Protein (SERCaMP) assay (AID 1508628); note: potency is the fitted concentration of half-maximal effect; nearly all actives have a fitted effect of over 40% in size
Method in brief: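 GLuc-SERCaMP-expressing SH-SY5Y cells, pretreated 16 h with compound, are challenged with thapsigargin to empty ER calcium stores; after 4 h, coelenterazine is added directly to the medium and luminescence is imaged.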

[15] = Cell Viability qHTS for small molecule stabilizers of the endoplasmic reticulum resident proteome (AID 1508629); settings: cell viability counter-screen, 100 nM thapsigargin for final 4 h;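 note: human SH-SY5Y neuroblastoma cells carrying the GLuc-SERCaMP reporter; compound exposure about 46 h in total before the viability read; % is set by controls: 0 for no effect and ±100 for the full control effect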
Papain (Carica papaya) = Papain (Carica papaya) (UniProt P00784); assay: Primary qHTS assay for inhibitors of the protease papain (AID 1645873)
[16] = molecular target: Metallo-beta-lactamase type 2 (Klebsiella pneumoniae) (UniProt C7C422); assay: qHTS to identify inhibitors of the New Delhi Metallo-beta-lactamase (NDM): assay validation screen against the NCATS LOPAC Collection (AID 1794843)
Metallo-beta-lactamase type 2 (Klebsiella pneumoniae), sequence (C7C422 whole entry, looked up): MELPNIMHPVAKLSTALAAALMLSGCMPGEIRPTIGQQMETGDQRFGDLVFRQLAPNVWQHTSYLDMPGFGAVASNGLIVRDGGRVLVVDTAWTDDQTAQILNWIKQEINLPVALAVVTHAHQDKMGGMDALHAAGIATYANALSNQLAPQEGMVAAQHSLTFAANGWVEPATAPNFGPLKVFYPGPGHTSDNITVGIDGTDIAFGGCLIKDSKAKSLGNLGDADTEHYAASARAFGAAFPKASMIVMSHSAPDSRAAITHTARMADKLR
Method in brief: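 Absorbance at 485 nm from nitrocefin turnover (50 uM solution added), read at plateau, gives the read-out. Compounds in DMSO were incubated first with 2 nM final NDM-1 in pH 7.0 HEPES buffer containing 1 uM ZnSO4 and 0.01% Tween20.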

[17] = molecular target: Glutathione peroxidase 1 (Homo sapiens) (UniProt P07203); assay: Primary qHTS Assay for Inhibitors of Recombinant Selenoprotein Glutathione Peroxidase 1 (GPX1) (AID 1845191); note: nearly all actives have a fitted effect of over 65% in size
Glutathione peroxidase 1 (Homo sapiens), sequence (P07203 whole entry, looked up): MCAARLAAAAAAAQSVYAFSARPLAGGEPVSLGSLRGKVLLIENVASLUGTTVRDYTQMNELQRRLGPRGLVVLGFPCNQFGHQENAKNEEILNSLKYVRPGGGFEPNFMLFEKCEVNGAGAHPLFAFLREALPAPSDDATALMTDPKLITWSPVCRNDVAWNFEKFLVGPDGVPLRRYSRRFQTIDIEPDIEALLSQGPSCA
Method in brief: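 NADPH consumption tracked by fluorescence at 340/450 nm between t=0 and t=15 min, room temperature. Final mix: 10 nM GPX1, 100 nM glutathione reductase, 1 mM GSH, 0.5 mM NADPH, 0.5 mM cumene hydroperoxide, 0.01% BSA; 30 min compound–enzyme preincubation.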

[18] = molecular target: Phospholipid hydroperoxide glutathione peroxidase GPX4 (Homo sapiens) (UniProt P36969); assay: Primary qHTS Assay for Inhibitors of Recombinant Selenoprotein Glutathione Peroxidase 4 (GPX4) (AID 1845192); settings: outcome: dose series up to 50 µM unless noted; note: nearly all actives have a fitted effect of over 65% in size
Phospholipid hydroperoxide glutathione peroxidase GPX4 (Homo sapiens), sequence (P36969 whole entry, looked up): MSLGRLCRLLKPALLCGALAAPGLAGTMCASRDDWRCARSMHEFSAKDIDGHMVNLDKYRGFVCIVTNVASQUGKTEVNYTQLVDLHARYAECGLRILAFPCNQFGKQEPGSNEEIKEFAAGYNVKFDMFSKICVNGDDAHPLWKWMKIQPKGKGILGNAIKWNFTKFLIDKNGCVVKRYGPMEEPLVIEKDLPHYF
Method in brief: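 NADPH consumption followed by fluorescence at 340/450 nm, t=0 and after 15 min at room temperature. Reaction started with cumene hydroperoxide (0.5 mM final) after 30 min compound–GPX4 preincubation; final 200 nM GPX4, 100 nM GR, 1 mM GSH, 0.5 mM NADPH.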

[19] = qHTS assay to identify inhibitors of the type 1 interferon - major histocompatibility complex class I in skeletal muscle: Counter screen cell viability and HiBit confirmation (AID 1347412); settings: iHSKM muscle cells + IFN-b, HiBiT or CellTiter-Glo, 24 h; HiBiT; note: potency is the fitted concentration of half-maximal effect; nearly all actives have a fitted effect of over 60% in size
Method in brief: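 Human myoblast knock-in line, 4.0 ng/ml IFN-beta stimulation, 24 h compound treatment. Endpoints: HiBiT lytic luminescence (HLA-B level) and CellTiter Glo (ATP). Dosing 12 concentrations, 3-fold steps, 46 uM highest final.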

O=Nc1c(-c2c(O)[nH]c3ccccc23)[nH]c2ccccc12
inactive: outcome [1] | outcome [2] | Potency [3] | Potency [4] | outcome [5] | Potency [7] | outcome [8] | outcome [10] | Potency [11] | outcome [12] | max response [15] -10.5% | Potency (Papain (Carica papaya)) | Potency [16] | Potency [17] | Potency [18]
active: Potency [6] 20 µM | Potency [9] 11.2 µM | Potency [13] 15.8 µM | Potency [14] 28.2 µM and 4.47 µM | Potency [19] 14 µM
